Assay: TOR pathway CIT2 reporter hit retest – S. cerevisiae, GFP fusion, cherry picks, mother/daughter gates, confirmation (AID 2274)
Conditions: S. cerevisiae CIT2-GFP strain, flow cytometry, 3 h; measured here: mother cell gate; at 10 µM; stronger effect = higher value

Question: For `N=c1n(CCN2CCCCC2)c2ccccc2n1CC(=O)c1ccc(Cl)c(Cl)c1`, which GFP response, % of DMSO is on record?
Answer: The GFP response, % of DMSO was 78.3%.

Question: For `COc1cc(NC(=O)c2ccccc2F)ccc1NC(=O)c1cc2ccccc2o1`, which GFP response, % of DMSO is on record?
Answer: The GFP response, % of DMSO was 98.1%.

Question: For `CCCC(=O)Nc1ccc(NC(=O)c2cc3ccccc3o2)c(OC)c1`, which GFP response, % of DMSO is on record?
Answer: The GFP response, % of DMSO was 87%.

Question: Which GFP response, % of DMSO does the source give for `Cc1ccc(NC(=O)CCCSc2nc3ccccc3[nH]2)cc1` here?
Answer: The GFP response, % of DMSO was 114%.

Question: Which GFP response, % of DMSO does the source give for `COc1ccc2c(c1)C=Cc1ccccc1O2` here?
Answer: The GFP response, % of DMSO was 102%.

Question: For `Cc1ccc(-n2nc(C)c3c(C)c(CCC(=O)O)c(C)nc32)cc1`, which GFP response, % of DMSO is on record?
Answer: The GFP response, % of DMSO was 102%.

Question: Which GFP response, % of DMSO does the source give for `Oc1ccc(/C=N/Nc2nc(-c3cccnc3)nc3ccccc23)c(O)c1` here?
Answer: Its GFP response, % of DMSO is 105%.

Question: Which GFP response, % of DMSO does the source give for `CCCOc1ccc(N2C(=O)CC(SCCN)C2=O)cc1` (stereo not given) here?
Answer: The GFP response, % of DMSO was 96.1%.

Question: For `CCN(CC)C(=O)c1ccc(-c2cccs2)s1`, which GFP response, % of DMSO is on record?
Answer: Its GFP response, % of DMSO is 97.3%.

Question: Which GFP response, % of DMSO does the source give for `O=C(COc1ccccc1[N+](=O)[O-])Nc1ccc(NC(=O)c2cc3ccccc3o2)cc1` here?
Answer: Its GFP response, % of DMSO is 91.8%.

Question: With `COCCNC(=O)c1ccccc1-c1nc(-c2ccccc2Cl)no1` as the molecule, how does the GFP response, % of DMSO read?
Answer: The GFP response, % of DMSO was 103%.

Question: For `COc1ccc(N2C(=O)CC(Sc3ncn[nH]3)C2=O)c(OC)c1` (stereo not given), which GFP response, % of DMSO is on record?
Answer: Its GFP response, % of DMSO is 101%.

Question: With `COc1ccc(N=Nc2ccc(O)c3ncccc23)cc1` as the molecule, how does the GFP response, % of DMSO read?
Answer: Its GFP response, % of DMSO is 103%.

Question: Which GFP response, % of DMSO does the source give for `COc1cc(NC(=O)c2ccccc2)ccc1NC(=O)c1cc2ccccc2o1` here?
Answer: Its GFP response, % of DMSO is 100%.

Question: Which GFP response, % of DMSO does the source give for `CS(=O)(=O)N1N=C(c2ccco2)CC1c1ccc(Br)cc1` (stereo not given) here?
Answer: The GFP response, % of DMSO was 101%.

Question: For `CCN(C(=O)c1ccccc1Cl)c1ccccc1`, which GFP response, % of DMSO is on record?
Answer: The GFP response, % of DMSO was 100%.

Question: With `Cc1ccc(NC(=S)N/N=C/c2c(C)[nH]c3ccccc23)cc1` as the molecule, how does the GFP response, % of DMSO read?
Answer: Its GFP response, % of DMSO is 100%.

Question: For `CCc1nnc(NC(=O)c2nc(S(=O)(=O)Cc3cccc(C)c3)ncc2Cl)s1`, which GFP response, % of DMSO is on record?
Answer: Its GFP response, % of DMSO is 98%.

Question: With `O=C(NCc1ccc2c(c1)OCO2)c1nc(S(=O)(=O)Cc2ccccc2)ncc1Cl` as the molecule, how does the GFP response, % of DMSO read?
Answer: Its GFP response, % of DMSO is 96.8%.

Question: Which GFP response, % of DMSO does the source give for `COc1ccccc1-c1noc(-c2cc(OC)c(OC)c(OC)c2)n1` here?
Answer: The GFP response, % of DMSO was 98.7%.

Question: Which GFP response, % of DMSO does the source give for `N#C/C(=C\c1c(N2CCCCC2)nc2ccccn2c1=O)C(=O)NCc1ccco1` here?
Answer: Its GFP response, % of DMSO is 96.8%.

Question: With `COc1cc(NC(=O)c2ccc(Br)cc2)ccc1NC(=O)c1cc2ccccc2o1` as the molecule, how does the GFP response, % of DMSO read?
Answer: Its GFP response, % of DMSO is 97.7%.

Question: With `CCOC(=O)CS(=O)(=O)c1nc(-c2ccc(F)cc2)cc(C(F)(F)F)n1` as the molecule, how does the GFP response, % of DMSO read?
Answer: Its GFP response, % of DMSO is 106%.

Question: With `CC[n+]1c(/C=C/c2ccc(N(C)C)cc2)ccc2ccccc21` as the molecule, how does the GFP response, % of DMSO read?
Answer: The GFP response, % of DMSO was 96.8%.

Question: Which GFP response, % of DMSO does the source give for `CCOc1cc(/C=N/Nc2nc(C)cc(=O)[nH]2)ccc1O` here?
Answer: The GFP response, % of DMSO was 103%.

Question: With `Cc1ccc(/C=C/C(=O)c2ccccc(=O)c2O)c(C)c1` as the molecule, how does the GFP response, % of DMSO read?
Answer: The GFP response, % of DMSO was 96.8%.

Question: With `COc1ccc(-c2ccc(S(=O)(=O)N3CCOCC3)cc2)cc1` as the molecule, how does the GFP response, % of DMSO read?
Answer: The GFP response, % of DMSO was 102%.

Question: For `CCNC(=O)c1ccccc1-c1nc(-c2ccccc2Cl)no1`, which GFP response, % of DMSO is on record?
Answer: The GFP response, % of DMSO was 97.1%.

Question: With `O=C(OCC(=O)N1CCN(C(=O)c2ccco2)CC1)c1cc(-c2ccccc2)nc2ccccc12` as the molecule, how does the GFP response, % of DMSO read?
Answer: The GFP response, % of DMSO was 130%.

Question: Which GFP response, % of DMSO does the source give for `Cc1nnc(NC(=O)c2ccc(S(=O)(=O)N3CCCCCC3)cc2)o1` here?
Answer: Its GFP response, % of DMSO is 96.8%.

Question: With `NC(N)=N/N=C/c1ccc(OCc2ccc(Cl)cc2Cl)cc1` as the molecule, how does the GFP response, % of DMSO read?
Answer: Its GFP response, % of DMSO is 84.3%.

Question: With `Cc1noc(/C=C/c2cccnc2)c1[N+](=O)[O-]` as the molecule, how does the GFP response, % of DMSO read?
Answer: Its GFP response, % of DMSO is 89.1%.

Question: With `NC(=O)c1ccccc1OCC(=O)c1ccc(Cl)cc1` as the molecule, how does the GFP response, % of DMSO read?
Answer: Its GFP response, % of DMSO is 100%.

Question: For `CCc1nnc(NC(=O)c2nc(S(=O)(=O)Cc3ccc(C)cc3)ncc2Cl)s1`, which GFP response, % of DMSO is on record?
Answer: Its GFP response, % of DMSO is 99.1%.

Question: For `CN1/C(=C\C(=O)c2cccc(S(=O)(=O)N3CCCCC3)c2)C(C)(C)c2ccccc21`, which GFP response, % of DMSO is on record?
Answer: Its GFP response, % of DMSO is 98.5%.

Question: For `Cc1n[nH]c(C)c1N1C(=O)c2cccc3c(Br)ccc(c23)C1=O`, which GFP response, % of DMSO is on record?
Answer: The GFP response, % of DMSO was 94.5%.

Question: With `Cc1nnc(N2C(=O)c3cccc4cccc(c34)C2=O)s1` as the molecule, how does the GFP response, % of DMSO read?
Answer: Its GFP response, % of DMSO is 102%.

Question: Which GFP response, % of DMSO does the source give for `CS(=O)(=O)N1CCc2cc(C(=O)Nc3ccc(COCC(F)(F)F)cc3)ccc21` here?
Answer: Its GFP response, % of DMSO is 111%.

Question: With `O=[N+]([O-])c1ccc(Sc2ccccc2Cl)nc1` as the molecule, how does the GFP response, % of DMSO read?
Answer: The GFP response, % of DMSO was 103%.

Question: Which GFP response, % of DMSO does the source give for `CC(=O)Oc1ccc(N2C(=O)C3C4C=CC(CO)(O4)C3C2=O)cc1` (stereo not given) here?
Answer: Its GFP response, % of DMSO is 104%.

Source: PubChem BioAssay
